Growth data for 8 compounds are collected here from PubChem BioAssay (NCI).

Among the test systems are SR leukemia; OVCAR-8 ovarian; OVCAR-5 ovarian; OVCAR-4 ovarian; SK-OV-3 ovarian; IGROV1 ovarian; OVCAR-3 ovarian; HS 578T breast; NCI/ADR-RES ovarian; T-47D breast; BT-549 breast; SW-620 colon; MCF7 breast; HCT-116 colon; HCC-2998 colon; KM12 colon; MDA-MB-435 melanoma.
Common to all, as to assay: NCI-60 one-dose screen, 48 h (100 = growth as untreated, 0 = no growth, -100 = all killed)
Common to all, as to conditions: 10 µM unless noted

This is part of a sample that, as a whole, favours compounds with a hit. Of some 83,000 tested, about 20% had one in any assay.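 The endpoint reported here, percent growth, reads 100 for growth as untreated, 0 for no net growth and -100 for all cells dead.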 Unmarked numbers belong to inactive results. Calls of active or inactive are those of the source. How the source made its calls: active means growth percent below 10; inactive means the rest.

Turning to `CCc1cccc2c1S/C(=C/c1ccc(Cl)cc1)C2=O`, the growth in the assay on SR leukemia was 79%; in the assay with OVCAR-8 ovarian, 101%; with OVCAR-5 ovarian, 100%; with OVCAR-4 ovarian, 93.5%; in the assay with SK-OV-3 ovarian, 85.7%; in the assay on IGROV1 ovarian, 65.6%. Further, the growth was 104% with OVCAR-3 ovarian; 88% in the assay with HS 578T breast; 101% in the assay with NCI/ADR-RES ovarian; 68.2% with T-47D breast; 112% in the assay with BT-549 breast; 94.5% with SW-620 colon. For the same compound, the growth in the assay on MCF7 breast was 52.1%; in the assay with HCT-116 colon, 91.8%; in the assay with HCC-2998 colon it was 110%; in the assay on KM12 colon, 98.2%.
As for `CCCCn1c(-c2ccc(C(=O)O/N=C(\N)c3ccc(OC)cc3)cc2)nc(-c2ccccc2)c1-c1ccccc1`, the growth in the assay with SR leukemia was -47.4% (active); in the assay with OVCAR-8 ovarian, -16.8% (active); in the assay with OVCAR-5 ovarian, 24.1%; in the assay with OVCAR-4 ovarian, 23.1%; in the assay on SK-OV-3 ovarian it was 87%; with IGROV1 ovarian, -70.2% (active). For the same compound, the growth was -6.99% (active) with OVCAR-3 ovarian; -8.31% (active) in the assay with HS 578T breast; -39.5% (active) with NCI/ADR-RES ovarian; -31.8% (active) with T-47D breast; 11.7% in the assay on BT-549 breast; 5.52% (active) in the assay with SW-620 colon. Also, the growth with MCF7 breast is -24.7% (active); in the assay on HCT-116 colon it was -33.6% (active); in the assay with HCC-2998 colon it was 1.5% (active); in the assay on KM12 colon, 9.02% (active).
Take `Nc1nn(C(=O)Nc2ccc(Cc3ccccc3)cc2)c2ccc(Cl)cc12`: the growth with SR leukemia was 71.7%; in the assay with OVCAR-8 ovarian it was 72.5%; with OVCAR-5 ovarian, 55.7%; with OVCAR-4 ovarian, 54.3%; in the assay on SK-OV-3 ovarian, 91%; in the assay with IGROV1 ovarian, 76.2%. Further, the growth in the assay on OVCAR-3 ovarian was 76.7%; in the assay on HS 578T breast it was 92.1%; with T-47D breast, 41.4%; with BT-549 breast, 55.9%; in the assay with MDA-MB-435 melanoma, 53.3%; in the assay on SW-620 colon, 81.8%. Also, the growth is 20.7% with MCF7 breast, 42.5% with HCT-116 colon, 2.27% (active) in the assay on HCC-2998 colon and 66.2% in the assay with KM12 colon.
As for `O=S(=O)(Nc1ccc(-c2nc(-c3cccc(OCCN4CCOCC4)c3)c(-c3ccnc(Br)c3)[nH]2)cc1)c1ccccc1`, the growth in the assay on SR leukemia is -18.7% (active); in the assay on OVCAR-8 ovarian it was 32.3%; in the assay on OVCAR-5 ovarian, 54.5%; in the assay on OVCAR-4 ovarian, 40.6%; with SK-OV-3 ovarian, 59.1%; in the assay with IGROV1 ovarian, 43.7%. Further, the growth was 46.1% in the assay with OVCAR-3 ovarian; 0.194% (active) with HS 578T breast; 54.1% with NCI/ADR-RES ovarian; 26.6% with T-47D breast; 54.3% in the assay with BT-549 breast; 43.5% in the assay with SW-620 colon. In addition, the growth is 9.52% (active) in the assay on MCF7 breast, 23.6% in the assay on HCT-116 colon, 19.1% in the assay with HCC-2998 colon and 8.86% (active) with KM12 colon.
For the compound `CCCCn1c(-c2ccc(-c3nc(-c4ccc(Cl)cc4)no3)cc2)nc(-c2ccccc2)c1-c1ccccc1`, the growth is 6.15% (active) in the assay with SR leukemia; 88.5% in the assay with OVCAR-8 ovarian; 85.4% with OVCAR-5 ovarian; 82% with OVCAR-4 ovarian; 88.8% with SK-OV-3 ovarian; 39.5% with IGROV1 ovarian. In addition, the growth with OVCAR-3 ovarian is 93.9%; with HS 578T breast, 95.4%; in the assay on T-47D breast, 76.3%; in the assay with BT-549 breast, 101%; in the assay with SW-620 colon, 88.8%; in the assay on MCF7 breast, 79%. Further, the growth is 75.4% in the assay on HCT-116 colon, 105% with HCC-2998 colon and 95.2% in the assay with KM12 colon.
For `Cc1ccc(C(CC(=O)O)c2c(C)[nH][nH]c2=O)cc1` (configuration not stated), the growth is 99% with SR leukemia; 101% in the assay on OVCAR-8 ovarian; 106% with OVCAR-5 ovarian; 111% with OVCAR-4 ovarian; 97.7% in the assay with SK-OV-3 ovarian; 105% in the assay on IGROV1 ovarian. The growth with OVCAR-3 ovarian is 109%; with HS 578T breast, 109%; with NCI/ADR-RES ovarian it was 102%; in the assay on T-47D breast it was 86.6%; in the assay on BT-549 breast it was 103%; in the assay on SW-620 colon, 108%. Also, the growth with MCF7 breast was 100%; in the assay on HCT-116 colon it was 107%; with HCC-2998 colon it was 108%; in the assay with KM12 colon it was 101%.
For `COc1ccc(CNC(=O)[C@H](O)[C@@H](N)Cc2ccccc2)cc1`, the growth in the assay with SR leukemia was 93.4%; in the assay with OVCAR-8 ovarian it was 108%; in the assay with OVCAR-5 ovarian, 98%; in the assay on OVCAR-4 ovarian it was 104%; with SK-OV-3 ovarian, 110%; in the assay with OVCAR-3 ovarian, 119%. Further, the growth with HS 578T breast was 102%; in the assay with NCI/ADR-RES ovarian it was 109%; with T-47D breast, 110%; in the assay with BT-549 breast it was 109%; in the assay with MDA-MB-435 melanoma, 104%; in the assay on SW-620 colon, 104%. The growth in the assay on MCF7 breast is 94.5%; in the assay on HCT-116 colon it was 109%; in the assay on HCC-2998 colon, 105%; in the assay on KM12 colon, 101%.
Regarding `O=C(N/N=C/[C@H](O)[C@@H](O)[C@@H](O)[C@H](O)CO)c1ccc(NC(=O)c2cccnc2)cc1`, the growth with SR leukemia is 103%; in the assay with OVCAR-8 ovarian, 105%; with OVCAR-5 ovarian it was 106%; in the assay with OVCAR-4 ovarian it was 102%; in the assay on SK-OV-3 ovarian, 108%; in the assay on IGROV1 ovarian, 110%. Moreover, the growth in the assay on OVCAR-3 ovarian is 120%; in the assay with HS 578T breast it was 108%; with T-47D breast, 100%; in the assay with BT-549 breast, 106%; with MDA-MB-435 melanoma, 106%; in the assay on SW-620 colon, 108%. Further, the growth is 94.8% with MCF7 breast, 108% in the assay with HCT-116 colon, 117% with HCC-2998 colon and 106% in the assay on KM12 colon.
